Test results taken from PubChem BioAssay AID1851 (National Center for Advancing Translational Sciences (NCATS), 2009).
“And” between values parts separate entries of the source, which are not always exact repeats. Identical values can stand only once. Screen size: about 16,000 compounds; about 2,600 (16%) were called active. Not shown: some 20% with an inconclusive outcome. Shown is part of a subset that was picked to be rich in actives. Unmarked numbers belong to inactive results. Calls follow the shape of the dose curve; as a rule, active = well fitted curve in the direction sought with a large enough effect; inconclusive = small, poorly fitted or top-dose-only effect, or effect the other way; inactive = no such curve, though single readings can be large or run the other way.

target: Cytochrome P450 2D6 (Homo sapiens) (UniProt P10635); assay: Cytochrome panel assay with activity outcomes; conditions: recombinant CYP, pro-luciferin dealkylation, luminescence, p450-cyp2d6; series mostly up to 57.1 µM
Sequence (P10635 whole entry, looked up): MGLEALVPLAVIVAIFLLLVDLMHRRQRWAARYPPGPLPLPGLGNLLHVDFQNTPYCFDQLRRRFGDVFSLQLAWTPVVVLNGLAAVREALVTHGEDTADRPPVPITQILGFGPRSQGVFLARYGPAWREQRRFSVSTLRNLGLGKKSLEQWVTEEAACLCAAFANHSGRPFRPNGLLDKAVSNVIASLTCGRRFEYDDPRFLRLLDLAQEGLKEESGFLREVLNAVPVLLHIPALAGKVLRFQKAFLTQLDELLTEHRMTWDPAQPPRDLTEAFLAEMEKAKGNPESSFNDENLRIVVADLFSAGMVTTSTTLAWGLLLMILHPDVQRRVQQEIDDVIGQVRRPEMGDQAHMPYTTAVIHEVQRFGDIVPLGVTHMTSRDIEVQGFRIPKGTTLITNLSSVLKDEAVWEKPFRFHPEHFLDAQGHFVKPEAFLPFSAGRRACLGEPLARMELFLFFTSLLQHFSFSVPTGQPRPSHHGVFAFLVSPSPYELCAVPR
% is scaled to controls: 0 for no effect and ±100 for the full control effect.

Structure (SMILES)	AC50	activity, negative = inhibition
CCn1cc(C(=O)O)c(=O)c2cc3c(cc21)OCO3	inactive	–
N[C@@]1(C(=O)O)CC[C@H](C(=O)O)C1	inactive	–
Nc1nc(N)c(N=Nc2ccc([As](=O)(O)O)cc2)c(=O)[nH]1	–	13.1% [at 11.4 µM]
c1cncc(CNCCN2CCNCC2)c1	–	-5.64% [at 11.4 µM]
CN1CC[C@@]2(CCCN(C(=O)Oc3ccccc3)C2)C1	inactive	–
O=c1cc(-c2ccc(O)cc2)oc2cc(O)cc(O)c12	inactive	–
CCNC[C@H](O)c1cccc(O)c1	–	-3.56% [at 25.6 µM]
C[C@]12CC[C@H]3c4ccc(O)cc4CC[C@@H]3[C@H]1CC[C@@H]2OP(=O)(O)O	–	11.2% [at 11.4 µM]
CCCN1CCC[C@@H]2Cc3[nH]ncc3C[C@H]21	inactive	–
Oc1ccc2[nH]cc(CCCCN3CC=C(c4ccccc4)CC3)c2c1	inactive	–
CO[C@@H]1CC=C2CCN3CCC4=C(CC(=O)OC4)[C@]23C1	inactive	–
COc1ccc(C2SCC(=O)Nc3c2c(C)nn3-c2ccccc2)cc1OC (stereo not given)	inactive	–
c1ccc2c(c1)OC[C@@H](C1=NCCN1)O2	0.631 µM (active)	–
CCCCN(CCCC)CCC(O)c1cc2c(Cl)cc(Cl)cc2c2cc(C(F)(F)F)ccc12 (stereo not given)	3.98 µM (active)	–
CC(C)CN1CC2(CCN(C(=O)Oc3ccccc3)CC2)C1	inactive	–
CN1CCc2nc3ccc(F)cc3c(C(N)=O)c2C1	inactive	–
CCCN(C/C=C\I)[C@@H]1CCc2ccc(O)cc2C1	0.0158 µM (active)	–
N[C@@H](CCCCP(=O)(O)O)C(=O)O	inactive	–
CC(=O)OC1N=C(c2ccccc2)c2cc(Br)ccc2N(C)C1=O (stereo not given)	inactive	–
CCN1C[C@]2(C)CC[C@@H](O)[C@]34[C@@H]5CC6[C@@H](OC)C[C@@](O)([C@H]5[C@@H]6O)[C@@H](C[C@@H]23)[C@H]14	inactive	–

Structure (SMILES)	AC50	activity, negative = inhibition
CCOc1ccc2c(c1)C(C)=CC(C)(C)N2	2.51 µM (active)	–
CC(C)n1cnc2c(C(=O)N[C@H]3CN4CCC3CC4)cc(Cl)cc21	inactive	–
NCCc1c[nH]c2ccc(O)cc12	inactive	–
N=C1c2ccccc2CN1NC(=O)c1ccc(Cl)cc1	0.794 µM (active)	–
O=C(c1ccco1)N1CCC[C@@]2(CCN(Cc3ccncc3)C2)C1	12.6 µM (active)	–
CN1CC[C@@]23c4ccccc4N[C@H]1[C@]21CCN(C)[C@@H]3Nc2ccccc21	–	-7.44% [at 25.6 µM]
CNC[C@H](O)c1ccc(OC(=O)C(C)(C)C)c(OC(=O)C(C)(C)C)c1	inactive	–
COC(=O)c1cc2c(cn1)[nH]c1ccccc12	inactive	–
COc1ccc(NC(=O)N2CCCC3(CCN(C(=O)Oc4ccccc4)CC3)C2)cc1	inactive	–
CC1CN=C(Nc2cccc3ccccc23)S1 (stereo not given)	11.2 µM (active)	–
CCOC(=O)c1cncn1[C@@H](C)c1ccccc1	inactive	–
O=[N+]([O-])c1cc([As](=O)(O)O)ccc1O	–	-1.12% [at 25.6 µM]
COc1ccc2[nH]c3c(c2c1)CCNC3	12.6 µM (active)	–
C[C@]12CC[C@H]3c4ccc(O)cc4CC[C@@H]3[C@H]1CC[C@@H]2OC(=O)CCc1ccccc1	–	-5.32% [at 11.4 µM]
CN1CCN(c2ccc3ccccc3n2)CC1	inactive	–
C[C@H]1CC[C@@]2(NC1)O[C@@H]1C[C@H]3[C@@H]4CC=C5C[C@@H](O)CC[C@]5(C)[C@@H]4CC[C@]3(C)[C@@H]1[C@@H]2C	–	2.22% [at 25.6 µM]
NCCc1ccc(S(=O)(=O)O)cc1[N+](=O)[O-]	–	-0.422% [at 11.4 µM]
C[C@@]12CC[C@@H]3[C@H](CCC4=CC(=O)CC[C@]43C)[C@@H]1CC[C@@H]2C(=O)COS(=O)(=O)c1ccc(Br)cc1	–	3.29% [at 11.4 µM]
CS(=O)(=O)Nc1ccc(Cc2noc(-c3ccc4[nH]cc(CCN)c4c3)n2)cc1	0.126 µM (active)	–
CNCCCc1ccccc1	inactive	–

Structure (SMILES)	AC50	activity, negative = inhibition
C=C(C)[C@H]1CN[C@H](C(=O)O)[C@@H]1CC(=O)O	inactive	–
NC(=O)CN1CCCC1=O	inactive	–
N#Cc1ccc(CN2CC[C@@]3(CCCN(C(=O)Oc4ccccc4)C3)C2)cc1	3.16 µM (active)	–
O=C1/C(=C\c2ccccc2)C[C@@]2(O)[C@H]3Cc4ccc(O)c5c4[C@@]2(CCN3CC2CC2)[C@@H]1O5	inactive	–
CNC(=O)Oc1ccc2c(c1)[C@@]1(C)CCN(C)[C@@H]1N2C	0.251 µM (active)	–
CCCN(CCC)C(=O)Cc1c(-c2ccc(Cl)cc2)nc2c(Cl)cc(Cl)cn12	inactive	–
C[C@H](N)[C@H](O)c1ccc(O)c(O)c1	inactive	–
CC(C)N(CC[C@@](C(N)=O)(c1ccccc1)c1ccccn1)C(C)C	inactive	–
Cn1c(O)c(C(c2ccccn2)c2c(O)n(C)c(=S)[nH]c2=O)c(=O)[nH]c1=S	inactive	–
CC(=O)Nc1ccccc1C(=O)OCc1ccc(C(=O)c2ccccc2)cc1	inactive	–
C[C@@]12CC[C@H]3[C@@H](CCC4=C(O)C(=O)CC[C@]43C)[C@H]1CCC2=O	inactive	–
C=C1CC[C@H](O)C/C1=C/C=C1\CCC[C@]2(C)[C@H]1CC[C@H]2[C@@H](C)CCCC(C)C	inactive	–
COc1cc(C=C(C#N)C#N)cc(O)c1O	inactive	–
NCCc1c[nH]c2ccc(C(N)=O)cc12	inactive	–
O=C(O)CC[N+](=O)[O-]	inactive	–
CCOP(=O)(OCC)C(NC(C)=O)C(Cl)(Cl)Cl (stereo not given)	inactive	–
C=C[C@H]1CN2CC[C@@H]1C[C@H]2[C@@H](O)c1ccnc2ccccc12	3.16 µM (active) and 501 nM (active)	–
[N-]=[N+]=NCC(=O)c1c[nH]c(=O)[nH]c1=O	–	8.7% [at 11.4 µM]
Oc1ccc2c3c1O[C@H]1c4oc5ccccc5c4C[C@]4(O)[C@H](C2)N(CC2CC2)CC[C@@]314	1.26 µM (active)	–
c1cncc(CNc2cc(-c3ccc4c(c3)OCO4)ncn2)c1	20 µM (active)	–
